# In PubChem BioAssay (NCATS):
# Records with an inconclusive call do not appear. Entries that show only a call come without a potency. Active and inactive are the calls of the source. Calls come from the whole dose curve; as a rule, active = well fitted inhibition curve with a large enough effect; inconclusive = small, poorly fitted or top-dose-only effect; inactive = flat fitted curve, though single readings scatter.
# System: CRL-7250
# Experiment: qHTS assay to identify novel small-molecules to repurpose for Merkel cell carcinoma treatment (AID 1296009); note: nearly all actives have a fitted effect of over 60% in size
# Conditions: MCC and control cell lines, CellTiter-Glo viability, 72 h; series mostly up to 92 µM
# Summary of the method: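 72 hr, 37 degree celsius; NPC 8-pt / MIPE 11-pt dose response; compound pinned in DMSO; CellTiter-Glo, 10 min RT, luminescence; normalized to no-cell and DMSO controls.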
row,SMILES,Potency
1,C/C=C/C=C/C(CC(=O)O)Nc1ccc(C=O)cc1 (centres undefined),inactive
2,CC(=O)c1[nH]cc(CCC(=O)O)c1CC(=O)O,inactive
3,CC(=O)O[C@]1(C(C)=O)CC[C@H]2[C@@H]3CCC4=CC(=O)CCC4=C3[C@@H](c3ccc(N(C)C)cc3)C[C@@]21C,inactive
4,CC/C=C\CC1C(CC(=O)O)CCC1OC1OC(CO)C(O)C(O)C1O (centres undefined),inactive
5,C=C1C(O)CCC2(C)CC3(OC)OC(=O)C(C)=C3CC12 (centres undefined),inactive
6,COC(=O)C1=COC(OC2OC(CO)C(O)C(O)C2O)C2C(COC(=O)/C=C/c3ccc(O)c(O)c3)C(O)C(O)C12 (centres undefined),inactive
7,C/C(=C\CCC1(C)C2CCC(C2)C1(C)O)C(=O)O (centres undefined),inactive
8,CC1(C)CC[C@]2(C(=O)O)CC[C@]3(C)C(=CCC4[C@@]5(C)CC[C@H](O)C(C)(C)C5CC[C@]43C)C2C1 (some centres undefined),inactive
9,COc1ccc(C(O[C@@H]2O[C@H](CO)[C@@H](O)[C@H](O)[C@H]2O)C(CO)Oc2ccc(/C=C/CO)cc2OC)cc1O (some centres undefined),inactive
10,COC(=O)C1=COC(OC2OC(CO)C(O)C(O)C2O)C2C(COC(=O)/C=C/c3ccc(O)cc3)C(O)C(O)C12 (centres undefined),inactive
11,Nc1ncnc2c1ncn2CCNCCCCCO,inactive
12,C=C1CC23CC(=O)C4C(CO)(CO)CCCC4(C)C2CCC1C3 (centres undefined),inactive
13,O=C(/C=C/c1ccccc1)O[C@@H]1[C@@H](CO)O[C@@](CO)(O[C@H]2O[C@H](CO)[C@@H](O)[C@H](O)[C@H]2O)[C@H]1O,inactive
14,COc1cc(O)cc(C)c1C(=O)OC1C(CO)OC(n2ccc(=O)[nH]c2=O)C1OC(C)=O (centres undefined),inactive
